High-throughput results deposited in PubChem BioAssay by National Center for Advancing Translational Sciences (NCATS).
GPT2 inhibitor: Primary qHTS assay for inhibitors of Glutamate pyruvate transaminase 2 (GPT2); 0.25% of 100,000 active; Potency, µM (series often up to 57.7 µM), without a hit: at the top dose activity change, negative = inhibition, actives largely listed as inhibitors; Alanine aminotransferase 2 (Homo sapiens), Q8TD30; AID 1671188, 2021; Recombinant GPT2, coupled pyruvate oxidase/HRP Amplex Red fluorescence; also: potency is read from the fitted curve at half-maximal effect; nearly all actives have a fitted effect of over 60% in size
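Inhibition is scored from Amplex Red fluorescence generated when pyruvate oxidase and HRP act on pyruvate released by GPT2. Reactions contain 10ng/uL enzyme, 250uM a-KG and 2mM L-alanine and run 30 min at room temperature.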
IP6K1 inh: Primary qHTS assay for small molecule inhibitors of Inositol hexaphosphate kinase 1 (IP6K1). Inositol hexakisphosphate kinase 1 (Homo sapiens), Q92551. IP6K1 kinase, ADP-Glo luminescence, 2 h; hits give low values. activity change, % (series mostly up to about 58 µM). 0.81% of 140,000 active; in the data active = activity change below about -25%
Target sequence (Q92551 whole entry, looked up): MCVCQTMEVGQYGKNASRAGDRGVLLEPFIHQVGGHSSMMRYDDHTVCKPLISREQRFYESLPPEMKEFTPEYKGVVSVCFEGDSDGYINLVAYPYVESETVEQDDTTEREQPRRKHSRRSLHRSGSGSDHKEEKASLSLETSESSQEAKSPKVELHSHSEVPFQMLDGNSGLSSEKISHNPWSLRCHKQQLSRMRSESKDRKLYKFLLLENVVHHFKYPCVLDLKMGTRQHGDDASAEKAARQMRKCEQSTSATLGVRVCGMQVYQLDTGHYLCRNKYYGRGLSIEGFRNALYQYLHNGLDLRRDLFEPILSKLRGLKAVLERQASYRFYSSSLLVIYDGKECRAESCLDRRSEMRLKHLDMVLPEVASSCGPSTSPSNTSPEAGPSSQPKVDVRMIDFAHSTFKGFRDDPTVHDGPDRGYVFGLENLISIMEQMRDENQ
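ADP-Glo luminescence measures ADP made by human IP6K1 during a 2 h RT reaction with ATP/IP6 (mix at 1.3 mM/130 uM); top library doses 57.5 and 19.1 uM final.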
HEK293 viab: GF-AFC viability counterscreen for inhibitors of alpha-synuclein gene (SNCA) expression; HEK-293-SNCA-luc viability, GF-AFC fluorescence, 24 h; Potency, µM (highest dose often 57.1 µM), for the others: top-dose activity change, negative = cytotoxicity, actives largely listed as cytotoxic; 0.12% of 150,000 active; AID 1671193, 2021;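 also: potency is read from the fitted curve at half-maximal effect; 0% = DMSO-treated cells and -100% = medium-only wells without cells; nearly all actives have a fitted effect of over 30% in size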
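HEK-293-SNCA-luc cells (1500/well) plated 24 h, then exposed 24 h to a dilution series; GF-AFC added 30 min at 37C, fluorescence 405/540 nm; normalised to medium-only and DMSO wells, Hill fit.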
SNCA expr inh: Primary qHTS assay for inhibitors of alpha-synuclein gene (SNCA) expression | HEK-293 SNCA-luciferase knock-in, luminescence, 24 h | Potency, µM (doses to about 57.2 µM), without a hit: top-dose activity change, negative = inhibition, most hits filed as inhibitors | 0.17% of 140,000 active;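 also: potency is read from the fitted curve at half-maximal effect; plate controls were DMSO cells for no effect and cell-free wells for full effect; nearly all actives have a fitted effect of over 45% in size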
IP6K1 conf: Confirmatory qHTS assay for small molecule inhibitors of Inositol hexaphosphate kinase 1 (IP6K1); shares compounds with IP6K1 inh; Potency, µM (titrated, usually from 49 µM), without a hit: top-dose activity change, negative = inhibition, usual class: inhibitors; 13% of 1,200 active; AID 1645852, 2021; recombinant IP6K1 kinase, ADP-Glo luminescence, 2 h; also: potency is read from the fitted curve at half-maximal effect; nearly all actives have a fitted effect of over 65% in size
An asterisk follows results filed as active; i = inactive; ? = inconclusive; nt = no result shown; ! = not confirmed by another sample; [ ] = another dose, or the depositor's remark. Hits are enriched below; roughly 0.9% of the tested compounds scored in any of these assays. Unless noted, calls follow the shape of the dose curve; as a rule, active = well fitted curve in the direction sought with a large enough effect; inconclusive = small, poorly fitted or top-dose-only effect, or another doubt; inactive = no such curve, though single readings can be large; an effect the other way counts as inactive or inconclusive. Unless noted, % is scaled to controls: 0 for no effect and ±100 for the full control effect.

SMILES	GPT2 inhibitor	IP6K1 inh	HEK293 viab	SNCA expr inh	IP6K1 conf
Cc1nc(Nc2cnn(C3CCNCC3)c2)nc2c1N(C)C(=O)c1cc3ccccc3cc1N2C	-9.1%	9.6	?	nt	nt
C[N+](C)([O-])CCNc1ccc(NCC[N+](C)(C)[O-])c2c1C(=O)c1c(O)ccc(O)c1C2=O	-29.6%	nt	-14.5%	-13.7%	nt
CC(C)c1ccc(NC(=O)Cn2cc(S(=O)(=O)Cc3cccc(Cl)c3)c3ccccc32)cc1	nt	2.8	-2.4%	18.4%	nt
Cc1ccc(NC(=O)c2cc(S(=O)(=O)NC3CCCCCC3)ccc2F)cc1F	nt	-26.5*	?	?	-5.9%
COc1ccc(F)cc1-c1ccc(CN2CCC(NC(=O)CN(C)C)C2)cc1 (centres undefined)	nt	4.4	nt	nt	nt
COCCCNc1nc(NCc2ccccc2OC)c2cnn(C)c2n1	nt	-29.7*	9.9%	-16.0%	-13.7%
COc1ccc(C(=O)c2sc(Nc3cc(Cl)ccc3C)nc2N)cc1OC	nt	-19.0	-8.1%	13.3%	nt
O=C(CC1CCCCC1)N1CCC2(CC1)CC(N(Cc1ccc(F)cc1)C1CC1)CCO2 (centres undefined)	i	-0.5	9.7%	-23.5%	nt
O=C(c1ccc2c(c1)OCO2)N1CCC2(CC1)C(=O)Nc1ccccc12	-0.2%	-33.0*	-5.0%	-9.3%	?
Cc1cccc(NC(=O)c2cc(-c3ccc[nH]3)n[nH]2)c1	3.8%	-9.3	5.7%	46.5%	?
O=C(NCc1sc2ccccc2c1Cl)[C@H]1CCC[C@H](O)C1	i	22.0	13.3%	13.3%	nt
O=C1N(CC2CC2)CCCC12CCN(S(=O)(=O)N1CCOCC1)C2 (centres undefined)	i	-3.3	-0.9%	7.8%	nt
COc1cccc(S(=O)(=O)N2CCCN(S(=O)(=O)c3ccccc3)CCC(=O)NCC2)c1	i	-5.9	-3.3%	15.2%	nt
COc1cccc(Nc2cc(-c3cccs3)nc3c(C)noc23)c1	2.3%[88.5 µM]	-25.2*	7.6%[87.6 µM]	-20.1%[87.6 µM]	?
O=C(NCc1ccccc1)c1ccc2nnc(Cc3ccco3)n2c1	i	-14.1	6.0%	-1.2%	nt
CCc1ccccc1NC(=O)CN1C(=O)CCSc2ccc(S(=O)(=O)N3CCCC3)cc21	nt	-31.1*	-3.1%	-6.3%	-15.6%
Cc1ccc(C)c([S+](=O)([O-])c2nnn3c2nc(NCc2ccncc2)c2ccccc23)c1	4.5%	2.6	-20.1%	-6.5%	nt
CCc1ccc(-n2c(=O)c3c4c(sc3n(Cc3ccc(F)cc3)c2=O)CCCC4)cc1	nt	-28.0*	21.2%	-5.6%	-1.8%
Cc1ccc(C)c(N2CCN(c3ncnc4c3nc3n4CCCC3)CC2)c1	nt	-29.9*	-18.9%	23.3%	-3.0%
Cc1ccc(F)cc1S(=O)(=O)N1CC(C(=O)NC2CCCCC2)C2(CCOCC2)C1 (centres undefined)	-7.6%	4.9	-8.0%	8.5%	nt
CCCOc1ccc(C2C(=O)N(C3CCCCC3)CC(=O)N2CCC2=CCCCC2)cc1OC (centres undefined)	nt	46.0	-4.0%	27.8%	nt
C[C@@H](NC(=O)/C(C#N)=C/c1ccc(O)c(O)c1)c1ccccc1	?	nt	-7.6%	9.1%	nt
CC(C)CN(CCNC(=O)c1cn(C)c2ccc(S(=O)(=O)N3CCOCC3)cc2c1=O)CC(C)C	nt	11.3	-9.8%	-23.5%	nt
Cc1ccc(C(=O)Nc2cc(-c3ccncc3)nn2C)cc1	0.8%[88.5 µM]	1.9	-6.2%[87.6 µM]	-5.4%[87.6 µM]	nt
Cc1cc(SCc2sc(-c3ccc(C(F)(F)F)cc3)nc2C)ccc1OCC(=O)O	-3.9%	-29.2*	3.6%	34.4%	10.3µM*
CCCN1CCC2(CCN(C(=O)c3ccc(OC)cc3)CC2)Oc2ccccc21	-4.3%	-13.0	-17.9%	-12.7%	nt
